Reference: PubChem BioAssay
Records with an inconclusive call do not appear. Activity calls are given as the source filed them.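 How the source made its calls, unless noted: active means Her2 level under about 52% in both replicate screens, with viability over 70% of control (limit read from the data); inconclusive means Her2 under the limit in one screen only, or viability under 70%; inactive means Her2 level above the set limit.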

Key:
[1] = Her2 expression decrease, cell viability multiplex – SKBR3 breast tumor cells, AlphaScreen, ATP viability, primary screen (AID 461); conditions: SKBR3 Her2 protein level, 18-24 h, measured here: SKBR3 viability, ATP luminescence, at 10 µM;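 on Her2 level: lower value means less Her2 protein in the cells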;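 on viability: percent of carrier control wells set as 100% viability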
[2] = molecular target: Receptor tyrosine-protein kinase erbB-2 (Homo sapiens) (UniProt P04626); assay: as above; conditions: 18-24 h, at 10 µM, stronger effect = lower value
Chain of Receptor tyrosine-protein kinase erbB-2 (Homo sapiens) (P04626 whole entry, looked up): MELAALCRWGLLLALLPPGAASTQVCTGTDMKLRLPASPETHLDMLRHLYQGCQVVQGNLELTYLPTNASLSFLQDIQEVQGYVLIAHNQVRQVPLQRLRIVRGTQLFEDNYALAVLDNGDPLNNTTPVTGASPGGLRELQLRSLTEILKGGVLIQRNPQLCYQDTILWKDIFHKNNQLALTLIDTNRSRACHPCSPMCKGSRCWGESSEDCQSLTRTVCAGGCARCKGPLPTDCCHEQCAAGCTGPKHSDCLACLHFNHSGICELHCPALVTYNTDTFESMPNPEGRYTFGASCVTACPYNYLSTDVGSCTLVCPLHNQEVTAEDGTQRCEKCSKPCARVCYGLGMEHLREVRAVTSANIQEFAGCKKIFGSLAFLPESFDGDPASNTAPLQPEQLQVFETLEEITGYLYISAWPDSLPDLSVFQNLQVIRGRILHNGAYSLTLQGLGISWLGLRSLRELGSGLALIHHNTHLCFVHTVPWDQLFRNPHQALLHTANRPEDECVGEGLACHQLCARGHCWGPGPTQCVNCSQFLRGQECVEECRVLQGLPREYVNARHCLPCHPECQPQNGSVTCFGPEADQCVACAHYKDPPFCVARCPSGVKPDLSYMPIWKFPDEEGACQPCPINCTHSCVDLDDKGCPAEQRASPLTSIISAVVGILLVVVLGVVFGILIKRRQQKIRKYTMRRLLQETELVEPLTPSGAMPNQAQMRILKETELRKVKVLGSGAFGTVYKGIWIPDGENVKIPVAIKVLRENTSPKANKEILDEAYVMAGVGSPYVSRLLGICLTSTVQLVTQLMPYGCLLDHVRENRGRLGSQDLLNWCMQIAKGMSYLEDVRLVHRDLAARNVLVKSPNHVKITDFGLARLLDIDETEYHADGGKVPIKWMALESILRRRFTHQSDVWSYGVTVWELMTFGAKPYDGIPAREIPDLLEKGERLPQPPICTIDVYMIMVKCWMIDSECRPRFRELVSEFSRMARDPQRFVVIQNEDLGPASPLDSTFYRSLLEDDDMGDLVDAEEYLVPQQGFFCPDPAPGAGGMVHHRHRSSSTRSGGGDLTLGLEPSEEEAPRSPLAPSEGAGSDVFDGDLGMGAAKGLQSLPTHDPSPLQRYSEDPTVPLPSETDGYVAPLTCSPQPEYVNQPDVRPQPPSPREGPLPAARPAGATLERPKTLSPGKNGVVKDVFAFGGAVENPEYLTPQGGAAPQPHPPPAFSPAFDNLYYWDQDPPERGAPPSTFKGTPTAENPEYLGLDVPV

[3] = reduced viability of SK-BR-3 breast cancer cells – cell-based, 24 h, human, pilot screen (AID 572;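 active means viability at or below 10% of carrier control in both of two separate runs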;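 further: compound exposure lasted between 18 and 24 h rather than exactly 24 h; 100% = carrier-treated control wells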); conditions: SK-BR-3 viability, CellTiter-Glo luminescence, at 10 µM, stronger effect = lower value
[4] = HUVEC growth inhibition – cell-based, human, primary screen (AID 575;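 active means viability at or below 30% in both replicate assays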;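 further: 100% = median of untreated cell wells with 0.1% DMSO on each plate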); conditions: HUVEC proliferation, CellTiter-Glo luminescence, 72 h; at 10 µM; stronger effect = lower value
[5] = H69AR cell proliferation blockers – human, duplicate replicates, primary screen (AID 580;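 active means viability at or under a set limit in both replicates, limit being median viability minus 3 SD, cut at about 48% in these data, passing the limit was not always enough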;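 further: 100% = mean luminescence of untreated wells and 0% = no signal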); conditions: H69AR lung tumor cells viability, ATP luminescence, 72 h; at 10 µM; stronger effect = lower value
[6] = MRP1 drug-resistance reversers in H69AR cells – cell-based, doxorubicin co-treatment, pilot screen (AID 601;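 active means viability loss from added drug above about 55%, and viability with drug at most 40%, in both replicates, limit read from the data, passing the limit was not always enough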); conditions: CellTiter-Glo, 72 h, at 10 µM; for differential viability (reversal): stronger effect = higher value
[7] = yeast transport mutant growth inhibition pilot in 384-well plates, post-Golgi transport modulator project (AID 636; in the data active means inhibition above about 31%); conditions: absorbance 615 nm, about 18 h, stronger effect = higher value
[8] = growth suppression of yeast trafficking mutant, preliminary HTS, modulators of trafficking downstream of Golgi apparatus project, 1536-format plate, OD 615 nm (AID 637; in the data active means inhibition above about 30%); conditions: yeast transport mutant growth, absorbance 615 nm, 18 h; stronger effect = higher value
[9] = S. cerevisiae growth inhibition in permissive medium (OD615), pilot counter-assay for S. cerevisiae lifespan shortening project, permissive growth control (AID 705;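 active means growth inhibition above 25% in both replicates, a cutoff set 3 SD above the mean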); conditions: OD615, 24 h, at 10 µM, stronger effect = higher value
[10] = S. cerevisiae growth inhibition in restrictive medium, OD615, pilot screen, restrictive growth control, yeast lifespan reduction project (AID 706;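 active means growth inhibition above a set limit, 3 SD over mean compound inhibition, in both replicates, cut at about 43% in these data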;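 further: modified DeaD lifespan yeast strain shifted to restrictive glucose medium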); conditions: OD615, 48 h, at 10 µM, stronger effect = higher value
[11] = doxorubicin toxicity protection in MRP-1 cells – H69AR cells, CellTiter-Glo, duplicate, MRP-1 activator project, pilot screen (AID 807;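 active means viability increase at or above a cutoff of the median across tested compounds plus 3 SD, cut at about 8.5% in these data, passing the limit was not always enough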;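 further: compound pretreatment 18-22 h then 72 h combined with doxorubicin; 0% = doxorubicin alone and 100% = vehicle without doxorubicin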); conditions: H69AR viability with doxorubicin, CellTiter-Glo luminescence; at 10 µM; stronger effect = higher value
[12] = viability of HCT116 without oncogenic beta-catenin – human colon tumor cells, pilot screen (AID 823;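 active means cell viability at or below a set limit in both duplicate runs, the limit being the all-compound median minus 4 SD, cut at about 23% in these data, passing the limit was not always enough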;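 further: 0% = wells killed by 20 µM Hyamine and 100% = untreated DMSO cell wells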); conditions: HCT116 beta-catenin knockout viability, CellTiter-Glo, 60 h; at 10 µM; stronger effect = lower value
[13] = viability of PTEN-null HCT116 cells – cell-based, HCT116 clonal line, CellTiter-Glo, pilot screen (AID 824;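 active means viability at or below 27.92% in each of two runs, the all-compound median minus 4 SD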;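 further: 0% = 20 µM Hyamine control and 100% = vehicle cell control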); conditions: HCT116 PTEN-deleted viability, 60 h, at 10 µM, stronger effect = lower value
[14] = RAM pathway blockade in budding yeast – dse1pr::URA3 reporter, 5-FOA selection, pilot screen (AID 869;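 active means inhibition over a set limit, the all-compound mean plus 3 SD, in both replicate runs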;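 further: 0% = DMSO wells with no growth and 100% = 10 µM 1-NA-PP1 with full growth; RAM network block rescues cells from 5-FOA so hits raise OD615 growth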); conditions: S. cerevisiae dse1pr::URA3 5-FOA growth, OD615, 2 d; at 10 µM; stronger effect = higher value; strain carries analog-sensitive mutant Cbk1 kinase
[15] = RAM signaling pathway blockade in yeast – S. cerevisiae, Pdr1DBD-CYC8 efflux-inhibited sensitized strain, primary screen (AID 1298;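 active means RAM network inhibition above 8.4% in each of two replicates, 3 SD over the compound average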;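 further: 0% = DMSO untreated cells without growth and 100% = 10 µM 1-NA-PP1 full growth; higher means more yeast growth rescued from 5-FOA killing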); conditions: S. cerevisiae cbk1-as DSE1-URA3 strain, 5-FOA growth OD615, 2 d; at 50 µM; stronger effect = higher value
[16] = H69AR cells + 2 uM doxorubicin, measured here: viability with 2 uM doxorubicin, stronger effect = lower value
[17] = H69AR cells, compound alone cytotoxicity

## CCN(CCCNS(=O)(=O)c1ccc2c(c1)oc(=O)n2C)c1cccc(C)c1
[1]
  viability: 88%
[2]
  Her2 level: 100% (inactive)
[3]
  viability: 88% (inactive)
[4]
  viability: 106% (inactive)
[5]
  viability: 90.1% (inactive)
[6]; H69AR cells + 2 uM doxorubicin
  differential viability (reversal): 5.6% (inactive)
[6]; [16]
  viability: 84.5%
[6]; [17]
  viability: 90.1%
[7]
  inhibition: -0.38% (inactive)
[8]
  inhibition: 1.33% (inactive)
[9]
  growth inhibition: -12% (inactive)
[10]
  growth inhibition: -10.2% (inactive)
[11]
  viability increase: -3.21% (inactive)
[12]
  viability: 87.2% (inactive)
[13]
  viability: 89.5% (inactive)
[14]
  inhibition: 0.695% (inactive)
[15]
  RAM network inhibition: 7.59% (inactive)

## CCCCN(CCCC)CCn1cnc2c([nH]c3ccc(OC)cc32)c1=O
[1]
  viability: 76%
[2]
  Her2 level: 90.5% (inactive)
[3]
  viability: 76% (inactive)
[4]
  viability: 121% (inactive)
[5]
  viability: 80.2% (inactive)
[6]; H69AR cells + 2 uM doxorubicin
  differential viability (reversal): -12.8% (inactive)
[6]; [16]
  viability: 92.9%
[6]; [17]
  viability: 80.2%
[7]
  inhibition: -1.67% (inactive)
[8]
  inhibition: 2.17% (inactive)
[9]
  growth inhibition: -6.29% (inactive)
[10]
  growth inhibition: 3.9% (inactive)
[11]
  viability increase: -3.78% (inactive)
[12]
  viability: 82.8% (inactive)
[13]
  viability: 86.2% (inactive)
[14]
  inhibition: 0.545% (inactive)
[15]
  RAM network inhibition: 2.03% (inactive)

## CCC1CCCCN1CCNS(=O)(=O)c1ccc2c(c1)oc(=O)n2C (stereo not drawn)
[1]
  viability: 91.5%
[2]
  Her2 level: 84.5% (inactive)
[3]
  viability: 91.5% (inactive)
[4]
  viability: 79.8% (inactive)
[5]
  viability: 85.2% (inactive)
[6]; H69AR cells + 2 uM doxorubicin
  differential viability (reversal): 0.025% (inactive)
[6]; [16]
  viability: 85.1%
[6]; [17]
  viability: 85.2%
[7]
  inhibition: -1.28% (inactive)
[8]
  inhibition: 0.67% (inactive)
[9]
  growth inhibition: -0.855% (inactive)
[10]
  growth inhibition: -5.11% (inactive)
[11]
  viability increase: -2.8% (inactive)
[12]
  viability: 97.9% (inactive)
[13]
  viability: 95.1% (inactive)
[14]
  inhibition: 2.01% (inactive)
[15]
  RAM network inhibition: -1.43% (inactive)

## COc1cccc(C2C(C(N)=O)=C(C)Nc3nc(CCCO)nn32)c1OC (stereo not drawn)
[1]
  viability: 102%
[2]
  Her2 level: 103% (inactive)
[3]
  viability: 102% (inactive)
[4]
  viability: 93.8% (inactive)
[5]
  viability: 96.4% (inactive)
[6]; H69AR cells + 2 uM doxorubicin
  differential viability (reversal): -1.08% (inactive)
[6]; [16]
  viability: 97.5%
[6]; [17]
  viability: 96.4%
[7]
  inhibition: 0.93% (inactive)
[8]
  inhibition: -3.67% (inactive)
[9]
  growth inhibition: -8.7% (inactive)
[10]
  growth inhibition: 14.1% (inactive)
[11]
  viability increase: -0.88% (inactive)
[12]
  viability: 105% (inactive)
[13]
  viability: 104% (inactive)
[14]
  inhibition: 0.085% (inactive)
[15]
  RAM network inhibition: 0.27% (inactive)

## CCCOc1ccc(NC2=CC(=O)CC(C)(C)C2)cc1
[1]
  viability: 100%
[2]
  Her2 level: 103% (inactive)
[3]
  viability: 100% (inactive)
[4]
  viability: 87.2% (inactive)
[5]
  viability: 100% (inactive)
[6]; H69AR cells + 2 uM doxorubicin
  differential viability (reversal): 7.44% (inactive)
[6]; [16]
  viability: 93%
[6]; [17]
  viability: 100%
[7]
  inhibition: -6.89% (inactive)
[8]
  inhibition: 2.13% (inactive)
[9]
  growth inhibition: -2.65% (inactive)
[10]
  growth inhibition: -14.7% (inactive)
[11]
  viability increase: 1.27% (inactive)
[12]
  viability: 95.4% (inactive)
[13]
  viability: 94.2% (inactive)
[14]
  inhibition: 3.14% (inactive)
[15]
  RAM network inhibition: 6.91% (inactive)

## COc1ccc(-c2nnc(SCC(=O)N3CCOCC3)o2)cc1OC
[1]
  viability: 91%
[2]
  Her2 level: 96% (inactive)
[3]
  viability: 91% (inactive)
[4]
  viability: 89.4% (inactive)
[5]
  viability: 96.1% (inactive)
[6]; H69AR cells + 2 uM doxorubicin
  differential viability (reversal): 3.41% (inactive)
[6]; [16]
  viability: 92.7%
[6]; [17]
  viability: 96.1%
[7]
  inhibition: -1.2% (inactive)
[8]
  inhibition: -6.89% (inactive)
[9]
  growth inhibition: 1.14% (inactive)
[10]
  growth inhibition: -3.02% (inactive)
[11]
  viability increase: -1.32% (inactive)
[12]
  viability: 103% (inactive)
[13]
  viability: 110% (inactive)
[14]
  inhibition: 1.16% (inactive)
[15]
  RAM network inhibition: 1.27% (inactive)

## Cn1c(=O)c2c(nc(CN3CCN(Cc4ccccc4)CC3)n2Cc2cccc(Cl)c2)n(C)c1=O
[1]
  viability: 93.5%
[2]
  Her2 level: 81.5% (inactive)
[3]
  viability: 93.5% (inactive)
[4]
  viability: 69.9% (inactive)
[5]
  viability: 57.7% (inactive)
[6]; H69AR cells + 2 uM doxorubicin
  differential viability (reversal): 36.9% (inactive)
[6]; [16]
  viability: 20.9%
[6]; [17]
  viability: 57.7%
[7]
  inhibition: -6.67% (inactive)
[8]
  inhibition: 5.5% (inactive)
[9]
  growth inhibition: 3.47% (inactive)
[10]
  growth inhibition: -0.975% (inactive)
[11]
  viability increase: -2.86% (inactive)
[12]
  viability: 60.8% (inactive)
[13]
  viability: 58.7% (inactive)
[14]
  inhibition: 1% (inactive)
[15]
  RAM network inhibition: 4.53% (inactive)

## C=C(Cl)COc1ccc2c(C)cc(=O)oc2c1
[1]
  viability: 108%
[2]
  Her2 level: 92.5% (inactive)
[3]
  viability: 108% (inactive)
[4]
  viability: 102% (inactive)
[5]
  viability: 101% (inactive)
[6]; H69AR cells + 2 uM doxorubicin
  differential viability (reversal): -2.75% (inactive)
[6]; [16]
  viability: 103%
[6]; [17]
  viability: 101%
[7]
  inhibition: 1.89% (inactive)
[8]
  inhibition: -5.56% (inactive)
[9]
  growth inhibition: -6.04% (inactive)
[10]
  growth inhibition: 5.47% (inactive)
[11]
  viability increase: -0.42% (inactive)
[12]
  viability: 97.8% (inactive)
[13]
  viability: 84% (inactive)
[14]
  inhibition: 0.795% (inactive)
[15]
  RAM network inhibition: 0.1% (inactive)

## COc1ccc(-c2[nH]c(-c3cccc(OC)c3)nc2SCC(=O)NCc2ccco2)cc1
[1]
  viability: 95.5%
[2]
  Her2 level: 85.5% (inactive)
[3]
  viability: 95.5% (inactive)
[4]
  viability: 62.5% (inactive)
[5]
  viability: 71% (inactive)
[6]; H69AR cells + 2 uM doxorubicin
  differential viability (reversal): -2.42% (inactive)
[6]; [16]
  viability: 73.4%
[6]; [17]
  viability: 71%
[7]
  inhibition: -2.67% (inactive)
[8]
  inhibition: -0.33% (inactive)
[9]
  growth inhibition: -9.19% (inactive)
[10]
  growth inhibition: 1.65% (inactive)
[11]
  viability increase: -4.56% (inactive)
[12]
  viability: 93.3% (inactive)
[13]
  viability: 90.3% (inactive)
[14]
  inhibition: 1.09% (inactive)
[15]
  RAM network inhibition: 11.2% (inactive)
